SMN2 splice up: SMN2 splice variant enhancement. 210,000 tested, 2.8% active. Potency, µM (highest dose often 46.1 µM), without a hit: top-dose activity change, positive = activation, most hits filed as activators. AID 1458. HEK293 SMN2-luciferase splicing reporter, luminescence, 30-36 h; also: % of control where 0% means no effect; nearly all actives have a fitted effect of over 55% in size
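HEK293 cells carry an SMN2 minigene-luciferase reporter in which exon 7 inclusion puts luciferase in frame. Cells were seeded at 2000 cells/well, attached for 10-12 hours, then exposed to compounds for 30-36 hours at 37C before ONE-Glo luminescence.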
ELG1 genotoxic: inducers of genotoxicity in HEK293T ELG1-luciferase cells; HEK293T ELG1-luciferase reporter, luminescence, 16 h; 330,000 tested, 1.3% active; AID 504466; Potency, µM (series often up to 46 µM), without a hit: at the highest dose activity change, positive = activation, actives largely listed as activators; also: % of control where 0% means no effect; nearly all actives have a fitted effect of over 60% in size
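Reporter readout depends on ELG1 protein level, which increases with genetic stress. After 16 hr compound exposure at 37 °C, luciferase activity was quantified using ONE-Glo.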
FLuc counter: counter-screen for miR-21 project: firefly luciferase inhibitors or activators | P08659 | purified FLuc, Km substrates, luminescence inhibition | Potency, µM (titrated, usually from 57.5 µM), for inactives: top-dose activity change, negative = inhibition, most hits filed as inhibitors | 360,000 tested, 6.9% active | AID 588342;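 also: plate controls were vehicle for no effect and reference inhibitor for full effect; nearly all actives have a fitted effect of over 55% in size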
Target sequence (P08659 whole entry, looked up): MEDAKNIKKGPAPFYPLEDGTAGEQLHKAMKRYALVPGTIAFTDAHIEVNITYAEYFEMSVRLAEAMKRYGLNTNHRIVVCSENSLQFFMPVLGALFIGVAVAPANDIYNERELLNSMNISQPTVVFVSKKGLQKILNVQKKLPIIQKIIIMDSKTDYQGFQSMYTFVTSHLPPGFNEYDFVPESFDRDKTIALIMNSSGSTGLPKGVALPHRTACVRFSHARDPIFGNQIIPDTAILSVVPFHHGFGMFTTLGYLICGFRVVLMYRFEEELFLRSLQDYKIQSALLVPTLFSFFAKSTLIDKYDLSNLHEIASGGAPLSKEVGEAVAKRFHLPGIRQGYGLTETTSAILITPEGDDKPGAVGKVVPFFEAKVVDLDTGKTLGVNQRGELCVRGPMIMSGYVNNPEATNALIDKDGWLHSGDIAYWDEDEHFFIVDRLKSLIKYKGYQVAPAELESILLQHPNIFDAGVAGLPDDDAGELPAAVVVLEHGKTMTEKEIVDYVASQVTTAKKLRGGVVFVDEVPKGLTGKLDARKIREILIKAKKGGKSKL
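Purified P. pyralis luciferase (10nM final) with 10uM D-luciferin and 10uM ATP (Km levels) in 50mM Tris acetate pH 7.5, 10mM Mg acetate, 0.01% Tween-20, 0.05% BSA; qHTS 6-point titration, ~60 µM downward; luminescence read.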
Rab9 prom act: Rab9 promoter activation; Huh7 Rab9 promoter-luciferase reporter, luminescence, 24 h; Potency, µM (top dose mostly 9.22 µM), without a hit: top-dose activation, negative = inhibition, usual class: activators; 320,000 tested, 2.8% active; also: % of control where 0% means no effect; nearly all actives have a fitted effect of over 60% in size
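Using Huh7 cells stably transfected with Rab9 promoter–luciferase, compounds were incubated 24 h at 37 °C, 5% CO2; luciferase luminescence was read 10 min after reagent addition.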
NPC1 promoter act: activators of NPC1 promoter; Huh7 NPC1 promoter luciferase reporter, 24 h; Potency, µM (series often up to 9.22 µM), inactives show top-dose activation, actives largely listed as activators; 320,000 tested, 2.4% active; AID 485313; also: % of control where 0% means no effect; nearly all actives have a fitted effect of over 60% in size
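Huh7 cells stably carrying NPC1 promoter–luciferase, plated in Opti-MEM with 10% FBS for 2 h, were exposed to compound in DMSO for 24 h at 37 °C; luciferase reagent was added for 10 min and luminescence read.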
p53 reactivator: re-activators of mutant p53. H1299 p53-A138V BP100-luciferase reporter, luminescence, 24 h. Potency, µM (series often up to 92.2 µM), for the others: at the top dose activity change, positive = activation, actives largely listed as activators. 320,000 tested, 0.063% active. AID 504706; also: % of control where 0% means no effect; nearly all actives have a fitted effect of over 45% in size
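H1299 (p53-null), stable ts p53-A138V + BP100-Luc; 1000 cells/well, Opti-MEM/10% FBS; cpd 4 pt, 1:5; 24 h, 37 deg C, 5% CO2; detection reagent 10 min RT; luminescence.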
Starred values were filed as active, the others as inactive; ? = inconclusive; nt = no result shown; [ ] = another dose, or the depositor's remark. The list is not random: actives were taken first. Their share in the collection is about 7.4%. Calls follow the shape of the dose curve; as a rule, active = well fitted curve in the direction sought with a large enough effect; inconclusive = small, poorly fitted or top-dose-only effect, or another doubt; inactive = no such curve, though single readings can be large; an effect the other way counts as inactive or inconclusive. Potency is read from the fitted curve at half-maximal effect.

SMILES	SMN2 splice up	ELG1 genotoxic	FLuc counter	Rab9 prom act	NPC1 promoter act	p53 reactivator
CCOC(=O)CCc1c(C)c2cc3c(c(C)c2oc1=O)OCN(CCc1ccccc1OC)C3	-6%	nt	-7%	nt	nt	nt
COc1ccc2c(c1)c1c(c(=O)n(-c3ccc(C)cc3)c(=O)n1CC(=O)c1ccc(Cl)cc1)n2C	nt	nt	1%	nt	nt	nt
O=c1[nH]c(-c2cccnc2)nc2sc(-c3ccccc3)cc12	29%	?	4.8µM*	26%	-23%	1%
O=C(Nc1ccccc1OCc1cc(=O)n2ccccc2n1)c1cccc(Br)c1	nt	nt	-3%	nt	nt	nt
CCOC(=O)Cc1csc(N/N=C\c2cccc(Br)c2)n1	-1%	-1%	?	7%	11%	2%
Cc1nnc(NCc2ccc(Cl)cc2)c2c1nnn2Cc1ccc(F)cc1	2%	nt	-1%	nt	nt	nt
CS(=O)(=O)N1CCN(c2nc(-c3ccccc3)cs2)CC1	9%	?	?	0%	14%	2%
COc1ccc(C(=O)c2ccc(CC#N)s2)cc1	13µM*	?	12µM*	?	?	16%
COc1cccc(Cn2c(=O)c(-c3cccs3)nc3cnc(Nc4cccc(OC)c4)nc32)c1	1%	nt	nt	nt	nt	nt
CC(=O)c1cccc(NC(=O)C(C)OC(=O)c2cccc(-n3cnnn3)c2)c1 (centres undefined)	nt	-3%	4%	-6%	0%	-4%
CC(=O)Nc1ccc(/C(C)=N/Nc2nc(Nc3ccccc3)nc(N3CCOCC3)n2)cc1	nt	-2%	17µM*	-3%	-1%	-2%
COc1cccc(C(=O)OCC(=O)c2ccc(Br)s2)c1	nt	1%	7.6µM*	0%	3%	-6%
COc1ccc(C(=O)N2CCC[C@@]3(CCN(c4ccccc4)C3)C2)cc1	-46%	nt	nt	nt	nt	nt
COc1ccc(C/C(O)=C(\C#N)c2nc3ccccc3s2)cc1	-45%	-8%	?	-3%[1.84 µM]	-4%	-3%
O=C(O)c1ccc(/C=N/N2CCN(c3ccccc3)CC2)cc1	nt	15%	4.3µM*	1.4µM*	1.1µM*	44%
Oc1c(Cl)cc(C(c2cc(Cl)c(O)c(Cl)c2)C(c2cc(Cl)c(O)c(Cl)c2)c2cc(Cl)c(O)c(Cl)c2)cc1Cl	-31%[9.22 µM]	nt	nt	nt	nt	nt
C(=N\Nc1nc2ccccc2[nH]1)/C1CCCCC1	2%	?	3.4µM*	15%	1%	1%
Cc1ccc(C(=O)O)cc1S(=O)(=O)N1CCC(C(=O)O)CC1	11µM*	-1%	1%	0%	0%	-7%
Cc1cc(C)nc(Nc2n[nH]c(-c3cccc4ccccc34)n2)n1	-12%	3%	12µM*	30%	26%	10%
COC(=O)c1sc(NC(=O)c2c(-c3ccccc3)noc2C)nc1C	nt	2%	?	-2%	1%	5%
O=C(Nc1ccccc1C(=O)O)c1ccc2ccccc2n1	?	?	6µM*	?	?	17%
COc1ccc(OC)c(-c2csc(NC(=O)Cc3cccs3)n2)c1	-22%	0%	13µM*	-3%	-4%	3%
COc1ccc(S(=O)(=O)CCc2nc3ccccc3s2)cc1	0%	-7%	1%	-11%	2%	-9%
CCOc1ccc(-n2c(=O)c3c(C)c(C)sc3n(CC(=O)Nc3ccc(CC)cc3)c2=O)cc1	3%	nt	-2%	nt	nt	nt
Nc1ccccc1-c1nc2ccccc2c(=O)o1	nt	1%	11µM*	17%	8%	3%
CCC(=O)Nc1ccc(OCc2nc3ccccc3s2)cc1	5µM*	2.9µM*	4.3µM*	0.63µM*	2µM*	13%
Cc1cc(=O)n2[nH]c(-c3cccnc3)nc2n1	-24%	1%	17µM*	1%	-4%	-5%

Bioassay records from PubChem BioAssay.
